Assay results as given in PubChem BioAssay (NCI).
The panel holds about 79,000 compounds, 15% with a hit somewhere; the sample as a whole holds those more often. Activity calls are given as the source filed them. Cut-off read from the data, not from the text of the source: active = growth inhibition above about 70%; inactive = the rest.

What was measured:
[1] = NCI Yeast Anticancer Drug Screen. Data for the rad52 strain (AID 147);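 note: 0% = growth of vehicle-treated control cultures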; conditions: S. cerevisiae rad52 mutant growth inhibition, hits give high values
Outline: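 The repair-mutant yeast strain was incubated with compounds, then growth was read and inhibition derived relative to vehicle.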

[2] = NCI Yeast Anticancer Drug Screen. Data for the wt1 strain (AID 149);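 note: 0% = growth of vehicle-treated wt1 cultures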; conditions: S. cerevisiae wt1 strain (SPY 50644) growth inhibition, hits give high values
Outline: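 Using yeast strain wt1, compound-induced growth inhibition was determined against vehicle-treated cultures.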

[3] = NCI Yeast Anticancer Drug Screen. Data for the rad50EPP+ strain (AID 151);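 note: 0% = growth of vehicle-treated control cultures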; conditions: S. cerevisiae rad50 mutant strain, hits give high values
Outline: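 Vehicle-normalised growth inhibition; rad50EPP+ yeast strain, altered in DNA damage repair, compound-treated.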

[4] = NCI Yeast Anticancer Drug Screen. Data for the mgt1 strain (AID 153); conditions: S. cerevisiae mgt1 mutant growth inhibition, hits give high values
Outline: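 Vehicle-normalized growth inhibition is determined in mgt1 yeast, a strain selected for a defined alteration in DNA repair or cell cycle control.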

[5] = NCI Yeast Anticancer Drug Screen. Data for the rad50 strain (AID 155);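 note: 0% = growth of vehicle-only cultures of the same strain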; conditions: S. cerevisiae rad50 strain growth inhibition, hits give high values
Outline: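 Relative growth inhibition (compound vs vehicle) was measured in yeast with a defined repair-gene alteration.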

[6] = NCI Yeast Anticancer Drug Screen. Data for the mec2-1 strain (AID 157); conditions: S. cerevisiae mec2-1 strain, hits give high values
Outline: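 Mutant yeast (mec2-1) grown with compound; growth inhibition relative to vehicle control reported.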

[7] = NCI Yeast Anticancer Drug Screen. Data for the rad14 strain (AID 159);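 note: 0% = growth of vehicle-treated control cultures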; conditions: S. cerevisiae rad14 strain growth inhibition, hits give high values
Outline: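 Screen for anticancer potential: a yeast strain altered in DNA damage repair is grown with compound, and reduced growth is quantified against vehicle controls.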

[8] = NCI Yeast Anticancer Drug Screen. Data for the sgs1 mgt1 strain (AID 161);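 note: 0% = growth of cultures given vehicle only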; conditions: S. cerevisiae sgs1 mgt1 strain, hits give high values
Outline: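 Yeast cells carrying a defined DNA-repair defect were exposed to test compounds. Growth inhibition was measured relative to vehicle-treated controls.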

[9] = NCI Yeast Anticancer Drug Screen. Data for the CLN2oe strain (AID 163);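 note: 0% = growth of vehicle-only control cultures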; conditions: S. cerevisiae CLN2oe strain, hits give high values
Outline: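 Compounds are applied to yeast harbouring a defined cell-cycle control change; reduced growth compared with vehicle-treated controls gives the value.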

[10] = NCI Yeast Anticancer Drug Screen. Data for the cln2 rad14 strain (AID 165);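 note: 0% = growth equal to vehicle treated cultures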; conditions: S. cerevisiae cln2 rad14 strain, hits give high values
Outline: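 Readout is yeast growth inhibition versus vehicle-treated controls, using a strain with cln2 and rad14 alterations exposed to compound.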

[11] = NCI Yeast Anticancer Drug Screen. Data for the bub3 strain (AID 167); conditions: S. cerevisiae bub3 mutant strain, hits give high values
Outline: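 Screening used yeast with an engineered genetic alteration affecting cell cycle control. Compound-exposed cultures were compared with vehicle cultures, and reduced growth was taken as inhibition.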

[12] = NCI Yeast Anticancer Drug Screen. Data for the wt2 strain (AID 169);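 note: 0% = growth of vehicle-treated yeast cultures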; conditions: S. cerevisiae wt2 strain growth inhibition, hits give high values
Outline: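 Against vehicle-treated controls, the growth of yeast exposed to each compound was compared, and the inhibition was recorded.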

[13] = NCI Yeast Anticancer Drug Screen. Data for the mlh1 strain (AID 171);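 note: 0% = growth of vehicle-treated control cultures of the same strain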; conditions: S. cerevisiae mlh1 strain growth inhibition, hits give high values
Outline: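 Measured: yeast growth. Reference: vehicle-treated controls. Organism: strain with a defined alteration affecting DNA damage repair or cell cycle control, treated with compound.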

[14] = NCI Yeast Anticancer Drug Screen. Data for the sgs1 strain (AID 173);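 note: 0% = growth of vehicle-only control cultures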; conditions: S. cerevisiae sgs1 mutant, hits give high values
Outline: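 Each compound was added to cultures of the altered yeast strain. Growth was recorded, and inhibition was derived by comparison with vehicle controls.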

[15] = NCI Yeast Anticancer Drug Screen. Data for the mlh1 rad18 strain (AID 175); conditions: S. cerevisiae mlh1 rad18 strain growth inhibition, hits give high values
Outline: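 Genetically defined yeast (DNA repair-deficient) exposed to compounds; growth inhibition determined relative to vehicle.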

[16] = NCI Yeast Anticancer Drug Screen. Data for the rad18 strain (AID 177); conditions: S. cerevisiae rad18 mutant growth inhibition, hits give high values
Outline: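 Vehicle-treated cultures served as the baseline for scoring compound-induced growth inhibition in DNA-repair-mutant yeast.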

[17] = at 5.0 µM (retest, dose inferred, filed as 0.5)
[18] = at 50.0 µM (retest, dose inferred, filed as 5.0)

Measured: growth inhibition

O=c1[nH]cc(/C=N\Nc2ccccc2)c(=O)[nH]1
inactive: [1]; at 1.2 µM 1% | [1]; at 3.7 µM 6% | [1]; at 11.0 µM 36% | [1]; at 33.0 µM 56% | [1]; at 100.0 µM 63% | [2]; at 1.2 µM 3% | [2]; at 3.7 µM 6% | [2]; at 11.0 µM 37% | [2]; at 33.0 µM 57% | [2]; at 100.0 µM 49% | [3]; at 1.2 µM 2% | [3]; at 3.7 µM 7% | [3]; at 11.0 µM 28% | [3]; at 33.0 µM 43% | [3]; at 100.0 µM 42% | [4]; at 1.2 µM 3% | [4]; at 3.7 µM -2% | [4]; at 11.0 µM 21% | [4]; at 33.0 µM 31% | [4]; at 100.0 µM 46% | [5]; at 1.2 µM 3% | [5]; at 3.7 µM 17% | [5]; [17] -11% | [5]; at 11.0 µM 31% | [5]; at 33.0 µM 49% | [5]; [18] 40% | [5]; at 50.0 µM 61.9% | [5]; at 100.0 µM 60% | [6]; at 1.2 µM 0% | [6]; at 3.7 µM -2% | [6]; [17] -3% | [6]; at 11.0 µM 27% | [6]; at 33.0 µM 31% | [6]; [18] 15% | [6]; at 50.0 µM 52.4% | [6]; at 100.0 µM 21% | [7]; at 1.2 µM -1% | [7]; at 3.7 µM 1% | [7]; at 11.0 µM 12% | [7]; at 33.0 µM 15% | [7]; at 100.0 µM 10% | [8]; [17] -1% | [8]; [18] 67% | [8]; at 50.0 µM 60.9% | [9]; at 1.2 µM -3% | [9]; at 3.7 µM 6% | [9]; at 11.0 µM 32% | [9]; at 33.0 µM 43% | [9]; at 100.0 µM 48% | [10]; [17] -29% | [10]; [18] 29% | [11]; at 1.2 µM 9% | [11]; at 3.7 µM 1% | [11]; [17] 7% | [11]; at 11.0 µM 27% | [11]; at 33.0 µM 39% | [11]; [18] 50% | [11]; at 100.0 µM 40% | [12]; at 1.2 µM 0% | [12]; at 3.7 µM 8% | [12]; at 11.0 µM 51% | [12]; at 33.0 µM 57% | [12]; at 100.0 µM 55% | [13]; at 1.2 µM -3% | [13]; at 3.7 µM 5% | [13]; at 11.0 µM 17% | [13]; at 33.0 µM 28% | [13]; at 100.0 µM 39% | [14]; at 1.2 µM 3% | [14]; at 3.7 µM 8% | [14]; at 11.0 µM 41% | [14]; at 33.0 µM 62% | [14]; at 100.0 µM 66% | [15]; [17] -3% | [16]; at 1.2 µM 5% | [16]; at 3.7 µM 28%
active: [10]; at 50.0 µM 73.8% | [11]; at 50.0 µM 82.9% | [15]; [18] 81% | [15]; at 50.0 µM 84.5% | [16]; at 11.0 µM 73% | [16]; at 33.0 µM 88% | [16]; at 100.0 µM 89%

CCOC(=O)C1=C(C)NC(C)=C(C(=O)OCC)C1c1ccccc1Cl
active: [1]; at 100.0 µM 93% | [2]; at 100.0 µM 95% | [4]; at 100.0 µM 96% | [5]; [18] 100% | [5]; at 50.0 µM 90% | [5]; at 100.0 µM 91% | [6]; [18] 99% | [6]; at 50.0 µM 91.7% | [6]; at 100.0 µM 95% | [7]; at 100.0 µM 93% | [8]; [18] 91% | [9]; at 100.0 µM 94% | [10]; [18] 90% | [11]; [18] 84% | [11]; at 100.0 µM 95% | [12]; at 100.0 µM 96% | [13]; at 100.0 µM 93% | [14]; at 100.0 µM 96% | [15]; [18] 99% | [15]; at 50.0 µM 90.4% | [16]; at 100.0 µM 93%
inactive: [1]; at 1.2 µM -25% | [1]; at 3.7 µM -10% | [1]; at 11.0 µM 4% | [1]; at 33.0 µM 42% | [2]; at 1.2 µM -8% | [2]; at 3.7 µM 3% | [2]; at 11.0 µM -6% | [2]; at 33.0 µM 40% | [3]; at 1.2 µM -5% | [3]; at 3.7 µM 13% | [3]; at 11.0 µM 9% | [3]; at 33.0 µM 17% | [3]; at 100.0 µM 26% | [4]; at 1.2 µM 14% | [4]; at 3.7 µM 14% | [4]; at 11.0 µM 19% | [4]; at 33.0 µM 54% | [5]; at 1.2 µM 9% | [5]; at 3.7 µM 23% | [5]; [17] 54% | [5]; at 11.0 µM 29% | [5]; at 33.0 µM 48% | [6]; at 1.2 µM 8% | [6]; at 3.7 µM -2% | [6]; [17] 52% | [6]; at 11.0 µM -2% | [6]; at 33.0 µM 51% | [7]; at 1.2 µM -4% | [7]; at 3.7 µM -10% | [7]; at 11.0 µM 10% | [7]; at 33.0 µM 53% | [8]; [17] -15% | [9]; at 1.2 µM -13% | [9]; at 3.7 µM -22% | [9]; at 11.0 µM 38% | [9]; at 33.0 µM 56% | [10]; [17] 43% | [11]; at 1.2 µM 35% | [11]; at 3.7 µM 34% | [11]; [17] 26% | [11]; at 11.0 µM 4% | [11]; at 33.0 µM 62% | [12]; at 1.2 µM 14% | [12]; at 3.7 µM 11% | [12]; at 11.0 µM 20% | [12]; at 33.0 µM 49% | [13]; at 1.2 µM -38% | [13]; at 3.7 µM -31% | [13]; at 11.0 µM -25% | [13]; at 33.0 µM 41% | [14]; at 1.2 µM 26% | [14]; at 3.7 µM 28% | [14]; at 11.0 µM 38% | [14]; at 33.0 µM 67% | [15]; [17] 36% | [16]; at 1.2 µM 2% | [16]; at 3.7 µM 18% | [16]; at 11.0 µM 20% | [16]; at 33.0 µM 50%
